Measured values published in PubChem BioAssay AID651678 (Sanford-Burnham Center for Chemical Genomics, 2012).
The list shows a part of the results. Activity calls are given as the source filed them. Rule as the data show it: active = inhibition mostly above about 35% (no sharp cut-off); inactive = mostly below about 32%.

Target: Sentrin-specific protease 1 (Homo sapiens) (UniProt Q9P0U3)
Test: human SENP1 catalytic domain inhibitors, confirmation, biochemical, FRET endpoint, single concentration (AID 651678);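 also: 0% = enzyme with DMSO and 100% = no enzyme control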
Conditions: recombinant SENP1, CyPet-SUMO1-YPet FRET cleavage; at 10 µM; hits give high values

Sentrin-specific protease 1 (Homo sapiens), sequence (Q9P0U3 419-644 limits assumed): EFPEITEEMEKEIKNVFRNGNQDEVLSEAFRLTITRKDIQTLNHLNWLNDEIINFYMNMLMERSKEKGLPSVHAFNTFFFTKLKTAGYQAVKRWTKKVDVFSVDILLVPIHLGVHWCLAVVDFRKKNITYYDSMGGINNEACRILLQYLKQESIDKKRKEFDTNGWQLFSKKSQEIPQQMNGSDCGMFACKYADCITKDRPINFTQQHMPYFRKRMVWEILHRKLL

COc1ccccc1N=Nc1c(O)[nH]c(=S)[nH]c1=O
inhibition: 52% (active)
